# Measured values taken from the supplement of paper PMC12494721.
# Where a name gives a salt, the structure may show the parent alone.
# Columns and labels:
# Settings in all cases: incubation time: 27 h, anaerobic, 37 °C;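 for the amine columns active = adjusted P below 0.05 in both replicates with a change the same way and a mean fold change under 0.8 or over 1.25; inactive = the rest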
# [1] = system: Clostridium sporogenes DSM 1664; assay: growth (OD595) fold change vs plate DMSO controls (fold change (ratio)); higher = more growth
# Outline: (§1)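 Anaerobic 27 h, 37 °C mGAM 96-well cultures were shaken, then read for absorbance at 595 nm. Values were blank-subtracted and corrected for compound background using 20 µM compound solutions in water. A calibration factor of 5 converted them to OD. Growth is the fold change versus the median of plate DMSO controls. Fold changes above 1.5 were set to NA, and values are the mean of 2 biological replicates.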
# Escherichia coli IAI1 [2] = assay: as above
# Outline: as §1
# [3] = system: Klebsiella aerogenes DSM 30053; assay: as above
# Outline: as §1
# [4] = system: Ruminococcus gnavus DSM 108212; assay: as above
# Outline: as §1
# [5] = system: Klebsiella aerogenes DSM 30053; assay: fold change of Histamine concentration vs plate DMSO controls (fold change (ratio)); higher = more amine produced, active = hit call of the paper (significant change in both replicates, either direction)
# Outline: (§2)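 Amines were quantified by LC–triple-quadrupole MS in dynamic MRM mode against external calibration curves, with drift correction within each batch. The samples were whole anaerobic mGAM cultures of four gut bacterial strains, grown for 27 h at 37 °C in 80 µL wells and extracted with cold acetonitrile/methanol with 0.1% formic acid, then centrifuged. Values are reported as fold change over DMSO controls on the same plate. The mean of 2 biological replicates is given.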
# [6] = system: Clostridium sporogenes DSM 1664; assay: fold change of Tryptamine concentration vs plate DMSO controls (fold change (ratio)); higher = more amine produced, active = hit call of the paper (significant change in both replicates, either direction)
# Outline: as §2
# [7] = system: Ruminococcus gnavus DSM 108212; assay: as above
# Outline: as §2
# Escherichia coli IAI1 [8] = assay: fold change of Putrescine concentration vs plate DMSO controls (fold change (ratio)); higher = more amine produced, active = hit call of the paper (significant change in both replicates, either direction)
# Outline: as §2
# [9] = system: Klebsiella aerogenes DSM 30053; assay: as above
# Outline: as §2
# Escherichia coli IAI1 [10] = assay: fold change of Cadaverine concentration vs plate DMSO controls (fold change (ratio)); higher = more amine produced, active = hit call of the paper (significant change in both replicates, either direction)
# Outline: as §2
# [11] = system: Klebsiella aerogenes DSM 30053; assay: as above
# Outline: as §2
# [12] = system: Ruminococcus gnavus DSM 108212; assay: fold change of 2-Phenylethylamine concentration vs plate DMSO controls (fold change (ratio)); higher = more amine produced, active = hit call of the paper (significant change in both replicates, either direction)
# Outline: as §2
Compound,growth [1],growth (Escherichia coli IAI1 [2]),growth [3],growth [4],fold change of Histamine concentration [5],fold change of Tryptamine concentration [6],fold change of Tryptamine concentration [7],fold change of Putrescine concentration (Escherichia coli IAI1 [8]),fold change of Putrescine concentration [9],fold change of Cadaverine concentration (Escherichia coli IAI1 [10]),fold change of Cadaverine concentration [11],fold change of 2-Phenylethylamine concentration [12]
CCN1CCCC1CNC(=O)c1cc(S(=O)(=O)CC)c(N)cc1OC (stereo not given) [Amisulpride] (20 µM),1.16,0.998,1,1.31,1.01 (inactive),1.01 (inactive),1.04 (inactive),1.01 (inactive),0.999 (inactive),0.987 (inactive),0.999 (inactive),1.05 (inactive)
CN1CCN(c2c(F)cc3c(=O)c(C(=O)O)cn4c3c2SCC4)CC1 [Rufloxacin] (20 µM),0.0133,0.0641,0.299,0.953,0.201 (active),0.0518 (active),0.901 (inactive),0.875 (inactive),1.18 (inactive),0.26 (active),0.997 (inactive),0.952 (inactive)
CCCCNc1cc(C(=O)O)cc(S(N)(=O)=O)c1Oc1ccccc1 [Bumetanide] (20 µM),1.19,1.01,1,0.971,0.994 (inactive),1.03 (inactive),1.05 (inactive),1.04 (inactive),1.02 (inactive),1.03 (inactive),1 (inactive),1.07 (inactive)
O=C1OCCN1/N=C/c1ccc([N+](=O)[O-])o1 [Furazolidone] (20 µM),0.395,1.04,0.855,1.22,0.991 (inactive),0.402 (inactive),0.973 (inactive),0.81 (inactive),0.937 (inactive),1.75 (active),1 (inactive),1.11 (inactive)
CC(=O)NS(=O)(=O)c1ccc(NC(=O)c2ccccc2C(=O)O)cc1 [Phthalylsulfacetamide] (20 µM),0.948,0.995,1.03,0.929,1.04 (inactive),1.05 (inactive),1.03 (inactive),1.03 (inactive),1.01 (inactive),1.02 (inactive),0.992 (inactive),1.02 (inactive)
C[C@@H](c1ncncc1F)[C@](O)(Cn1cncn1)c1ccc(F)cc1F [Voriconazole] (20 µM),0.883,0.997,1.02,0.932,0.988 (inactive),1.07 (inactive),1.01 (inactive),1.02 (inactive),0.999 (inactive),0.988 (inactive),1 (inactive),0.991 (inactive)
COc1cc(/C=C/C(=O)N2CCN(CC(=O)N3CCCC3)CC2)cc(OC)c1OC [Cinepazide maleate] (20 µM),1.13,1.06,1.02,1.02,1.03 (inactive),1.07 (inactive),1.1 (inactive),1.01 (inactive),0.911 (inactive),0.933 (inactive),1.06 (inactive),1.14 (inactive)
CNC(=C[N+](=O)[O-])NCCSCc1ccc(CN(C)C)o1 [Ranitidine hydrochloride] (20 µM),1.07,1.01,1.07,1.47,0.953 (inactive),1.05 (inactive),0.99 (inactive),0.996 (inactive),1.01 (inactive),1.03 (inactive),1.02 (inactive),0.984 (inactive)
O=c1n(CCCN2CCN(c3cccc(Cl)c3)CC2)nc2ccccn12 [Trazodone hydrochloride] (20 µM),1.09,0.982,0.987,1.06,1.03 (inactive),0.988 (inactive),0.809 (inactive),1.01 (inactive),0.997 (inactive),0.982 (inactive),0.99 (inactive),0.799 (inactive)
CCCNC(C)(C)C(=O)Nc1ccccc1C [Quatacaine] (20 µM),1.01,0.991,0.979,0.952,1.01 (inactive),1.01 (inactive),1.05 (inactive),0.994 (inactive),1 (inactive),0.951 (inactive),0.997 (inactive),1.04 (inactive)
C#CCN(C)Cc1ccccc1 [Pargyline hydrochloride] (20 µM),0.983,0.989,1.03,0.999,0.983 (inactive),1.01 (inactive),1.01 (inactive),0.99 (inactive),1.01 (inactive),1 (inactive),1.01 (inactive),0.995 (inactive)
CN(C)CCOc1ccc(/C(=C(/CCCl)c2ccccc2)c2ccccc2)cc1 [Toremifene] (20 µM),1.18,1.1,1.15,0.943,0.943 (inactive),1.02 (inactive),0.647 (active),0.998 (inactive),0.975 (inactive),0.98 (inactive),1.04 (inactive),0.871 (inactive)
Nc1ccc(O)c(C(=O)O)c1 [Mesalamine] (20 µM),0.832,0.983,0.985,0.924,1.06 (inactive),1.02 (inactive),1.01 (inactive),0.957 (inactive),1.01 (inactive),0.97 (inactive),0.98 (inactive),1.04 (inactive)
Clc1ccc(CCC(Cn2ccnc2)Sc2c(Cl)cccc2Cl)cc1 (stereo not given) [Butoconazole nitrate] (20 µM),1.12,1.02,0.995,0.621,1.01 (inactive),1.07 (inactive),0.514 (active),0.997 (inactive),0.992 (inactive),0.995 (inactive),0.989 (inactive),0.623 (active)
OCCOCCN1CCN(C(c2ccccc2)c2ccc(Cl)cc2)CC1 (stereo not given) [Hydroxyzine dihydrochloride] (20 µM),1.07,1.01,1.05,0.906,0.909 (inactive),1.01 (inactive),1.02 (inactive),0.98 (inactive),0.966 (inactive),0.968 (inactive),1.02 (inactive),1.06 (inactive)
CN(C(=O)C(Cl)Cl)c1ccc(OC(=O)c2ccco2)cc1 [Diloxanide furoate] (20 µM),1.1,0.998,1.01,0.993,1 (inactive),0.918 (inactive),0.915 (inactive),1.02 (inactive),1 (inactive),0.973 (inactive),0.997 (inactive),0.979 (inactive)
COC(c1ccccc1)(c1ccccc1)[C@H](Oc1nc(C)cc(C)n1)C(=O)O [Ambrisentan] (20 µM),0.967,1.2,0.991,1.04,1.07 (inactive),1.01 (inactive),1.02 (inactive),1.21 (inactive),0.992 (inactive),0.985 (inactive),0.997 (inactive),1.01 (inactive)
COc1cnc(NS(=O)(=O)c2ccc(N)cc2)nc1 [Sulfameter] (20 µM),0.997,0.976,0.981,1.35,1.01 (inactive),0.945 (inactive),1.03 (inactive),1.01 (inactive),0.996 (inactive),1.03 (inactive),0.987 (inactive),1.01 (inactive)
CC1=C(C(=O)O)N2C(=O)[C@@H](NC(=O)[C@H](N)c3ccc(O)cc3)[C@H]2SC1 [Cefadroxil] (20 µM),0.898,1.03,1,1.08,1.08 (inactive),0.974 (inactive),1 (inactive),1.03 (inactive),1.01 (inactive),1.02 (inactive),0.996 (inactive),1.03 (inactive)
CCN1C(=O)NC(c2ccccc2)C1=O (stereo not given) [Ethotoin] (20 µM),0.983,0.999,0.982,1.14,1.06 (inactive),0.942 (inactive),0.879 (inactive),0.991 (inactive),0.991 (inactive),0.999 (inactive),0.981 (inactive),0.855 (inactive)
CC(=O)Nc1cccc(O)c1 [Metacetamol] (20 µM),0.961,1.03,1.01,0.966,1.01 (inactive),0.941 (inactive),0.999 (inactive),1.02 (inactive),0.992 (inactive),1 (inactive),0.988 (inactive),0.962 (inactive)
C/C(=C(\CCOP(=O)(O)O)SC(=O)c1ccccc1)N(C=O)Cc1cnc(C)nc1N [Benfotiamine] (20 µM),0.989,0.98,1.03,1.05,0.984 (inactive),1.01 (inactive),0.96 (inactive),0.942 (inactive),1 (inactive),1.04 (inactive),1 (inactive),0.959 (inactive)
CCc1oc2ccccc2c1C(=O)c1cc(I)c(O)c(I)c1 [Benziodarone] (20 µM),0.283,0.975,1.01,0.707,1.03 (inactive),0.0565 (active),0.468 (active),1.03 (inactive),1.01 (inactive),1.05 (inactive),1.01 (inactive),0.489 (inactive)
CCOCCn1c(N2CCCN(C)CC2)nc2ccccc21 [Emedastine difumarate] (20 µM),1.08,1.02,1.03,0.971,0.993 (inactive),0.994 (inactive),1.02 (inactive),0.991 (inactive),1.01 (inactive),1 (inactive),0.999 (inactive),1.05 (inactive)
O=C(c1ccccc1)c1ccc2n1CCC2C(=O)O (stereo not given) [Ketorolac tromethamine] (20 µM),0.909,1.04,0.976,0.993,1.04 (inactive),1.08 (inactive),1.03 (inactive),1.15 (inactive),1.03 (inactive),1.07 (inactive),0.995 (inactive),0.994 (inactive)
